Experimental data published in PubChem BioAssay AID1159580 (chemical genetic matrix, 2015).
“And” between values parts separate entries of the source, which are not always exact repeats. Identical values can stand only once. About 2,000 (36%) of roughly 5,500 compounds were called active. Another 18% or so got no clear call; they are omitted. Rule as the data show it: active = normalized growth mostly below about 0.91 (no sharp cut-off); inconclusive = no clear call, values can overlap the other calls; inactive = mostly above about 0.92. The list shows a part of the results.

Test: chemical genetic growth profiling, strain panel (AID 1159580);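 also: tested at 20 µM; growth read once vehicle control cultures reached saturation at 30 °C; 1 = growth at the plate median or of vehicle wells; lower values mean less growth of the strain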
Settings: S. cerevisiae deletion strains, growth OD

Measured: normalized growth

Cc1c(Cl)cccc1Nc1ccccc1C(=O)O
active: locus YAL021C, strain ccr4, active compounds read low 0.863 | locus YAL026C, strain drs2, active compounds read low 0.805 | locus YAL030W, strain snc1, active compounds read low 0.842 | locus YBL061C, strain skt5, active compounds read low 0.81 | locus YBR009C, strain hhf1, active compounds read low 0.82 | locus YBR021W, strain FUR4, active compounds read low 0.74 | locus YBR023C, strain chs3, active compounds read low 0.801 | locus YBR171W, strain sec66, active compounds read low 0.729 | locus YBR229C, strain ROT2, active compounds read low 0.848 | locus YBR231C, strain swc5, active compounds read low 0.825 | locus YBR279W, strain paf1, active compounds read low 0.839 | locus YCL011C, strain gbp2, active compounds read low 0.83 | locus YCL016C, strain dcc1, active compounds read low 0.827 | locus YCL029C, strain bik1, active compounds read low 0.812 | locus YCL061C, strain MRC1, active compounds read low 0.842 | locus YCL069W, strain vba3, active compounds read low 0.815 | locus YCR088W, strain abp1, active compounds read low 0.812 | locus YDL005C, strain med2, active compounds read low 0.865 | locus YDL035C, strain GPR1, active compounds read low 0.848 | locus YDL040C, strain nat1, active compounds read low 0.83 | locus YDL074C, strain BRE1, active compounds read low 0.75 | locus YDL134C, strain PPH21, active compounds read low 0.817 | locus YDL192W, strain arf1, active compounds read low 0.796 | locus YDR001C, strain nth1, active compounds read low 0.804 | locus YDR069C, strain doa4, active compounds read low 0.897 | locus YDR101C, strain arx1, active compounds read low 0.835 | locus YDR137W, strain rgp1, active compounds read low 0.464 | locus YDR150W, strain NUM1, active compounds read low 0.836 | locus YDR159W, strain sac3, active compounds read low 0.615 | locus YDR162C, strain NBP2, active compounds read low 0.709 | locus YDR195W, strain ref2 1.15 [resistant] | locus YDR297W, strain sur2, active compounds read low 0.835 | locus YDR318W, strain mcm21, active compounds read low 0.793 | locus YDR334W, strain swr1, active compounds read low 0.812 | locus YDR335W, strain msn5, active compounds read low 0.836 | locus YDR388W, active compounds read low 0.79 | locus YDR392W, strain spt3, active compounds read low 0.225 | locus YDR502C, strain sam2, active compounds read low 0.802 | locus YEL003W, strain gim4, active compounds read low 0.839 | locus YEL037C, strain rad23, active compounds read low 0.836 | locus YEL061C, strain CIN8 (second series), active compounds read low 0.819 | locus YEL061C, strain CIN8, active compounds read low 0.855 | locus YER015W, strain faa2, active compounds read low 0.848 | locus YER016W, strain bim1, active compounds read low 0.856 | locus YER110C, active compounds read low 0.769 | locus YER111C, strain swi4, active compounds read low 0.831 | locus YER155C, strain BEM2 (second series), active compounds read low 0.595 | locus YER155C, strain BEM2, active compounds read low 0.684 | locus YER167W, strain BCK2, active compounds read low 0.812 | locus YFR010W, strain ubp6, active compounds read low 0.876 | locus YGL086W, strain mad1, active compounds read low 0.815 | locus YGL167C, strain pmr1, active compounds read low 0.757 | locus YGL173C, strain kem1, active compounds read low 0.819 | locus YGL227W, strain vid30, active compounds read low 0.808 | locus YGL240W, strain doc1, active compounds read low 0.791 | locus YGL248W, strain PDE1, active compounds read low 0.841 | locus YGL253W, strain hxk2, active compounds read low 0.706 | locus YGR078C, strain PAC10, active compounds read low 0.814 | locus YGR135W, strain pre9, active compounds read low 0.792 | locus YGR252W, strain gcn5, active compounds read low 0.609 | locus YHR027C, strain rpn1, active compounds read low 0.843 | locus YHR030C, strain SLT2, active compounds read low 0.827 and 0.555 | locus YHR079C, strain IRE1 (second series), active compounds read low 0.793 | locus YHR079C, strain IRE1, active compounds read low 0.633 | locus YHR094C, strain hxt1, active compounds read low 0.796 | locus YHR129C, strain ARP1, active compounds read low 0.837 | locus YHR142W, strain chs7, active compounds read low 0.586 | locus YHR200W, strain rpn10, active compounds read low 0.789 | locus YIL066C, strain RNR3, active compounds read low 0.839 | locus YIR030C, strain dcg1, active compounds read low 0.792 | locus YJL092W, strain hpr5, active compounds read low 0.814 | locus YJL095W, strain BCK1 (second series), active compounds read low 0.828 | locus YJL095W, strain BCK1, active compounds read low 0.594 and 0.648 | locus YJL115W, strain asf1, active compounds read low 0.854 | locus YJL129C, strain trk1, active compounds read low 0.442 | locus YJL134W, strain LCB3, active compounds read low 0.842 | locus YJL154C, strain vps35, active compounds read low 0.845 | locus YJL164C, strain tpk1, active compounds read low 0.803 | locus YJL166W, strain qcr8, active compounds read low 0.756 | locus YJL168C, strain set2, active compounds read low 0.797 | locus YJL187C, strain SWE1 (second series), active compounds read low 0.851 | locus YJL187C, strain SWE1, active compounds read low 0.832 | locus YJR066W, strain TOR1, active compounds read low 0.731
inactive: locus YDL101C, strain DUN1, active compounds read low 0.929 | locus YDL185W, strain tfp1, active compounds read low 0.956 | locus YGL078C, strain dbp3, active compounds read low 0.958 | locus YHR013C, strain ard1, active compounds read low 0.854 | locus YIL073C, strain SPO22, active compounds read low 0.776 | locus YIL125W, strain kgd1, active compounds read low 0.966 | locus YJR043C, strain POL32, active compounds read low 0.867
